Results from PubChem BioAssay (Tox21).
Unmarked numbers belong to inactive results. Activity calls are given as the source filed them. Calls follow the shape of the full dose curve.

Biological target: Muscarinic acetylcholine receptor M1 (Homo sapiens) (UniProt P11229)
Assay: Cholinergic receptor muscarinic 1 (CHRM1) small molecule agonists, cell-based qHTS assay (AID 1963589); also: nearly all actives have a fitted effect of over 35% in size
Settings: CHRM1-CHO cells, agonist mode, calcium flux fluorescence; series mostly up to 76.8 µM; activation: at the top concentration
From the text: National Center for Advancing Translational Sciences [NCATS]
Division of Preclinical Innovation [DPI]
U.S. Environmental Protection Agency [EPA]
National Institutes of Environmental Health Sciences [NIEHS]
National Toxicology Program [NTP]
U.S. Food and Drug Administration [FDA]
The CHRM1 is a muscarinic receptor. This receptor plays a crucial role in learning and memory processes and has long been identified as a promising therapeutic target for the improvement of cognitive decline in Alzheimer's disease (AD). The CHRM1-CHO cell line stably expressing human muscarinic acetylcholine receptor M1 (CHRM1) can be used for screening agonists and antagonists of interactions between CHRM1 and its ligands. The CHRM1-CHO Calcium Flux Assay is a homogeneous fluorescence-based assay for detecting the intracellular calcium level using FDSS kinetic plate reader system.
CHRM1-CHO cells were dispensed at 1000 cells/3uL/well in 1536-well black-clear bottom plates using a Multidrop Dispenser. After the assay plates were incubated at a 37 C/5% CO2 incubator for 18 h, 3 uL of Dye Loading Buffer was transferred to the assay plate by a Flying Reagent Dispenser. The assay plates were incubated at 37 C for 1h. For agonist mode, 23 nL of compounds dissolved in DMSO, positive controls or DMSO only was transferred to the assay plate by a pin tool. […] Each test compound was measured at 15 concentrations in three independent runs.
% is scaled to controls: 0 for no effect and ±100 for the full control effect; potency is read from the fitted curve at half-maximal effect.

Chain of Muscarinic acetylcholine receptor M1 (Homo sapiens) (P11229 whole entry, looked up): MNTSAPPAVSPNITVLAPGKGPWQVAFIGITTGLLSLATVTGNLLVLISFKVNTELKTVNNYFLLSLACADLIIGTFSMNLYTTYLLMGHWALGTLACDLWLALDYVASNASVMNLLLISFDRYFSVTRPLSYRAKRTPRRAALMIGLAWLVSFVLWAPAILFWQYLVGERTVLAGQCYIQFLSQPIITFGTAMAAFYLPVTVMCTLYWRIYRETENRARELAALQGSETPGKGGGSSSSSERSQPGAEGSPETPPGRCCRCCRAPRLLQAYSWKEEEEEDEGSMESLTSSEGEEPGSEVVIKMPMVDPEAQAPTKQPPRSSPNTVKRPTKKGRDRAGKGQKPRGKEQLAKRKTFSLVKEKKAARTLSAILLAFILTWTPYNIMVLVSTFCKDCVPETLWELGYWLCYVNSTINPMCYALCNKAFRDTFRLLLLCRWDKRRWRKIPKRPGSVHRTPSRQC

Compound	activation	Potency
Cc1ccc(C)c2ccccc12	-0.107%	
BrCC1CO1 (stereo not given)	0.705%	
CC(Cc1ccccc1)NCCn1cnc2c1c(=O)n(C)c(=O)n2C (stereo not given)	-0.315%	
CNC(=O)N(C)c1nc2ccccc2s1	-0.528%	
Cc1nc2ccccc2c(=O)n1-c1ccccc1Cl	-0.778%	
OP(O)c1ccccc1	0.362%	
Oc1c(Cl)cc(Cl)cc1Cl		inactive
O=[N+]([O-])c1cc(C(F)(F)F)c(Cl)c([N+](=O)[O-])c1Cl	1.21%	
CCNc1nc(Cl)nc(NC(C)(C)C)n1	0.0323%	
Nc1ccc([N+](=O)[O-])cc1	15.4%	
CC(=O)CN(CC(C)=O)N=O	-0.183%	
Cc1cc(=O)[nH]o1	0.0186%	
O=C(O)C(O)C(O)C(=O)O (stereo not given)	4.06%	
Cc1c(COC(=O)[C@@H]2[C@H](/C=C(\Cl)C(F)(F)F)C2(C)C)cccc1-c1ccccc1		inactive
CC(C)N(CCC(C(N)=O)(c1ccccc1)c1ccccn1)C(C)C (stereo not given)	-0.335% [at 35.3 µM]	
NC(=O)C(Cl)Cl	8.83%	
Cc1nc(N(C)C)nc(OC(=O)N(C)C)c1C	-0.278%	
CC(C)C1CCC(Cc2ccc(Cl)cc2)C1(O)Cn1cncn1 (stereo not given)	5.2%	
COc1cc(CC(C)N)c(OC)cc1Br (stereo not given)	4.72%	
C[C@]12CC[C@H](O)C[C@H]1CC[C@@H]1[C@@H]2C[C@@H](O)[C@]2(C)[C@@H](C3=CC(=O)OC3)CC[C@]12O	0.353%	

Compound	activation	Potency
CC(=O)[O-].CC(=O)[O-].CC(=O)[O-].[Sb+3]	-0.154% [at 2.72 µM]	
Cc1ccc([N+](=O)[O-])[c]2c1[O][Hg]2		23.9 µM (active)
O=C(NC(O)C(Cl)(Cl)Cl)NC(O)C(Cl)(Cl)Cl (stereo not given)	-0.286% [at 35.3 µM]	
CC(=O)/C=C/c1ccc2c(c1)OCO2	-0.682%	
O=C(NC(=O)c1cc(F)c(F)cc1Cl)Nc1cc(F)ccc1N1CCC(C(=O)O)CC1	0.47% [at 35.3 µM]	
O=C(NC(=O)c1c(F)cccc1F)Nc1ccc(OC(F)(F)C(F)OC(F)(F)F)c(Cl)c1 (stereo not given)	13.2% [at 35.3 µM]	
OC(c1ccc(F)cc1)(c1cncnc1)c1ccccc1Cl (stereo not given)	-1.14%	
CCCCCl	0.0222%	
O=C(O)c1ccc2[nH]cc(CCCCN3CC=C(c4ccccc4)CC3)c2c1	-0.764% [at 35.3 µM]	
O=[N+]([O-])C(Br)Br	2.64%	
Nc1c(Cl)c(F)nc(OCC(=O)O)c1Cl	0.264%	
CCCOC(=O)Cc1ccc(OCC(=O)N(CC)CC)c(OC)c1	-0.219% [at 35.3 µM]	
COC(N)=O	0.625%	
O=NN1CCN(N=O)CC1	-0.0793%	
CCOP(=S)(S)OCC	-0.689%	
BrCCCCCCBr	0.347%	
CCOC(=O)COc1ccc(Cl)cc1Cl	-0.948%	
C=C(C)C(=O)OCCCCOC(=O)C(=C)C	0.0948%	
O=NN1CCNCC1	2.42%	
CCC[CH2][Sn]([CH2]CCC)([CH2]CCC)[CH2]CCC	5.78%	
